Inconclusive results are not listed. The source made the active and inactive calls. The call rests on the fitted dose curve; in most records, active means well fitted curve in the direction sought with a large enough effect; inconclusive means small, poorly fitted or top-dose-only effect, or another doubt; inactive means no such curve, though single readings can be large; an effect the other way counts as inactive or inconclusive.
Key:
[1] = Cell Viability - H-4-II-E (AID 543);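 further: cells exposed to compound for 40 hours; on the % scale 0 is the no-effect control and ±100 the full control effect; nearly all actives have a fitted effect of over 35% in size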
Outline: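 AC50 from Hill-modelled qHTS concentration-response curves. H-4-II-E rat hepatoma cells in complete medium, 40 hr exposure at 37 °C, viability by CellTiter-Glo ATP luminescence.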

[2] = Cell Viability - SH-SY5Y (AID 544); conditions: SH-SY5Y neuroblastoma cell viability; viability change, negative = cytotoxic: at 92.2 µM (top of the series);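 further: cells exposed to compound for 40 hours; nearly all actives have a fitted effect of over 55% in size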
Outline: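 Quantitative HTS in SH-SY5Y neuroblastoma cells, 40 hr treatment at 37 °C, ATP content by luciferase luminescence; AC50 from Hill fits.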

[3] = Cell Viability - Renal Proximal Tubule (AID 545);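 further: cells exposed to compound for 40 hours; nearly all actives have a fitted effect of over 40% in size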
Outline: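 Viability taken as intracellular ATP (CellTiter-Glo luminescence) after 40 hr, 37 °C compound treatment of primary proximal tubule cells from rat kidney, 1000 cells/well; Hill-equation fits of qHTS concentration-response data gave AC50.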

[4] = Cell Viability - Mesenchymal (AID 546);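 further: cells exposed to compound for 40 hours before reading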
Outline: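 In this qHTS cytotoxicity format, glomerulus-derived human mesenchymal kidney cells received compound for 40 hr, then luciferase-based ATP quantitation. Concentration-response data were fitted with the Hill equation.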

[5] = Cellular Toxicity (caspase-3) HepG2 (AID 654);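 further: cells exposed to compound for 16 hours before reading; 0% = DMSO alone and 100% = caspase signal from 100 µM tamoxifen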
Outline: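 Concentration-response AC50 values reflect caspase-3/7 induction in HepG2 cells after 16 hours of compound exposure, quantified by luminescence from liberated aminoluciferin and referenced to 100 uM tamoxifen as full stimulation.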

[6] = Cellular Toxicity (caspase-3) Jurkat (AID 655); conditions: Jurkat caspase-3 activation, luminescence; caspase-3 activation: at 92.2 µM (top of the series), DMSO = 0%, tamoxifen = 100%;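 further: cells exposed to compound for 16 h at 37 °C before reading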
Outline: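 Luminescent Caspase-Glo 3/7 read-out (20 min, room temperature) after 16 h compound treatment at 37 C of 5000 Jurkat cells per well. AC50 derived by Hill-equation fitting, scaled between DMSO basal and 100 uM tamoxifen stimulation.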

[7] = Cellular Toxicity (caspase-3) HUV-EC-C (AID 656)
Outline: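 Luminescent Caspase-Glo 3/7 readout after 16 h, 37 °C compound exposure of HUV-EC-C endothelial cells, 1000 per well, complete medium. AC50 derived by Hill fitting, with DMSO as baseline and 100 uM tamoxifen as full activation.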

[8] = Cellular Toxicity (caspase-3) SHSY5Y (AID 657)
Outline: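 Luminescent Caspase-Glo 3/7 read-out, 1 hr room temperature, follows 16 hours of compound treatment of SH-SY5Y cells at 37 °C. Normalization: DMSO basal, 10 uM staurosporine as 100%; AC50 values from Hill-equation concentration-response fits.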

[9] = Cellular Toxicity (caspase-3) BJ (AID 658);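 further: 0% = DMSO basal and 100% = 10 µM staurosporine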
Outline: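 Plated BJ cells (1000/well) rested 5 hr, received compound for 16 hr at 37 °C, then Caspase-Glo 3/7 reagent for 1 hr at room temperature before luminescence reading.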

[10] = Cellular Toxicity (caspase-3) MRC-5 (AID 659);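 further: 0% = DMSO basal and 100% = 10 µM staurosporine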
Outline: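 Apoptosis readout in MRC-5 cells: luciferase light generated after caspase 3/7 cleaves a peptide-aminoluciferin substrate, measured post 16 hr compound incubation at 37 °C.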

CCCCOCCOCCSC#N
inactive: Potency [1] | Potency [2] | Potency [3] | Potency [4] | Potency [5] | caspase-3 activation [6] 1.11% | outcome [7] | outcome [8] | outcome [9]

CCN(CC)c1cccc(O)c1
inactive: Potency [1] | Potency [2] | Potency [3] | Potency [4] | Potency [5] | caspase-3 activation [6] 0.712% | outcome [7] | outcome [8] | outcome [9] | outcome [10]

FC(F)(F)c1ccccc1Cl
inactive: Potency [1] | Potency [2] | Potency [3] | Potency [4] | Potency [5] | caspase-3 activation [6] 2.68% | outcome [7] | outcome [8] | outcome [9]

CCCCCCCCCCCCOCC1CO1 (configuration not stated)
inactive: Potency [1] | Potency [2] | Potency [3] | Potency [4] | Potency [5] | caspase-3 activation [6] 3.67% | outcome [7] | outcome [8] | outcome [9]

CCCCC(C=O)CC (configuration not stated)
inactive: Potency [1] | Potency [2] | Potency [3] | Potency [4] | Potency [5] | caspase-3 activation [6] -0.967% | outcome [7] | outcome [8] | outcome [9] | outcome [10]

Oc1cccc(Nc2ccccc2)c1
inactive: Potency [1] | Potency [2] | Potency [3] | Potency [4] | Potency [5] | caspase-3 activation [6] 2.02% | outcome [7] | outcome [8] | outcome [9]

c1ccc2c(c1)Oc1ccccc1S2
inactive: Potency [1] | Potency [2] | Potency [3] | Potency [4] | Potency [5] | caspase-3 activation [6] -0.252% | outcome [7] | outcome [8] | outcome [9] | outcome [10]

C=CCn1c(=O)n(CC=C)c(=O)n(CC=C)c1=O
inactive: Potency [1] | Potency [2] | Potency [3] | Potency [4] | Potency [5] | caspase-3 activation [6] -0.997% | outcome [7] | outcome [8] | outcome [9]

CC1CCCO1 (configuration not stated)
inactive: Potency [1] | Potency [2] | Potency [3] | Potency [4] | Potency [5] | caspase-3 activation [6] 1.31% | outcome [7] | outcome [8] | outcome [9] | outcome [10]

CC(=O)C1(C)CC2=C(CCCC2(C)C)CC1C (configuration not stated)
inactive: Potency [1] | Potency [2] | Potency [3] | Potency [4] | Potency [5] | caspase-3 activation [6] -0.117% | outcome [7] | outcome [8] | outcome [9]

CC/C(C)=N/O
inactive: Potency [1] | Potency [2] | Potency [3] | Potency [4] | Potency [5] | caspase-3 activation [6] -0.144% | outcome [7] | outcome [8] | outcome [9] | outcome [10]

ClC/C=C/CCl
inactive: Potency [1] | Potency [2] | Potency [3] | Potency [4] | Potency [5] | caspase-3 activation [6] 1.47% | outcome [7] | outcome [8] | outcome [9]

Fc1ccccc1
inactive: Potency [1] | Potency [2] | Potency [3] | Potency [4] | Potency [5] | caspase-3 activation [6] 0.771% | outcome [7] | outcome [8] | outcome [9]

c1ccc2n[nH]nc2c1
inactive: Potency [1] | Potency [2] | Potency [3] | Potency [4] | Potency [5] | caspase-3 activation [6] 1.47% | outcome [7] | outcome [8] | outcome [9] | outcome [10]

CC(C)(C)OCC1CO1 (configuration not stated)
inactive: Potency [1] | Potency [2] | Potency [3] | Potency [4] | Potency [5] | caspase-3 activation [6] 0.113% | outcome [7] | outcome [8] | outcome [9] | outcome [10]

C=C(C)C(=O)OC
inactive: Potency [1] | Potency [2] | Potency [3] | Potency [4] | Potency [5] | caspase-3 activation [6] 1.74% | outcome [7] | outcome [8] | outcome [9] | outcome [10]

CC/C=C1/OC(=O)c2ccccc21
inactive: Potency [1] | Potency [2] | Potency [3] | Potency [4] | Potency [5] | caspase-3 activation [6] -0.618% | outcome [7] | outcome [8] | outcome [9] | outcome [10]

Cc1ccc(Br)cc1
inactive: Potency [1] | Potency [2] | Potency [3] | Potency [4] | Potency [5] | caspase-3 activation [6] 0.635% | outcome [7] | outcome [8] | outcome [9] | outcome [10]

Cc1cc(C)cc([N+](=O)[O-])c1
inactive: Potency [1] | Potency [2] | Potency [3] | Potency [4] | Potency [5] | caspase-3 activation [6] -1.49% | outcome [7] | outcome [8] | outcome [9] | outcome [10]

O=C(Cl)c1ccccc1[N+](=O)[O-]
inactive: Potency [1] | Potency [2] | Potency [3] | Potency [4] | Potency [5] | caspase-3 activation [6] 0.685% | outcome [7] | outcome [8] | outcome [9] | outcome [10]

Clc1ccc(Cl)c(Cl)c1Cl
inactive: Potency [1] | Potency [2] | Potency [3] | Potency [4] | Potency [5] | caspase-3 activation [6] -1.65% | outcome [7] | outcome [8] | outcome [9] | outcome [10]

CC(=O)c1cc(C)oc1C
inactive: Potency [1] | Potency [2] | Potency [3] | Potency [4] | Potency [5] | caspase-3 activation [6] 0.691% | outcome [7] | outcome [8] | outcome [9] | outcome [10]

CC(C)C=O
inactive: Potency [1] | Potency [2] | Potency [3] | Potency [4] | Potency [5] | caspase-3 activation [6] 0.00972% | outcome [7] | outcome [8] | outcome [9] | outcome [10]

Cc1cccc(Br)c1
inactive: Potency [1] | Potency [2] | Potency [3] | Potency [4] | Potency [5] | caspase-3 activation [6] -1.22% | outcome [7] | outcome [8] | outcome [9] | outcome [10]
